# Assays:
# Assay in all cases: DAPPL (digital affinity profiling via proximity ligation, sequencing); 10 mM Tris-HCl pH 7.5, 50 mM NaCl, 1 mM DTT, 4% glycerol, room temperature, 30 min; GST-TFs on glutathione beads, 16-mer random dsDNA library, 0.1% formaldehyde crosslink after washing; high values mean tight binding
# [1] = target: T1, FEV (Homo sapiens, UniProt Q99581 1-238); details: protein: recombinant; tags: N-terminal GST; dsDNA, one strand shown
# T1 sequence: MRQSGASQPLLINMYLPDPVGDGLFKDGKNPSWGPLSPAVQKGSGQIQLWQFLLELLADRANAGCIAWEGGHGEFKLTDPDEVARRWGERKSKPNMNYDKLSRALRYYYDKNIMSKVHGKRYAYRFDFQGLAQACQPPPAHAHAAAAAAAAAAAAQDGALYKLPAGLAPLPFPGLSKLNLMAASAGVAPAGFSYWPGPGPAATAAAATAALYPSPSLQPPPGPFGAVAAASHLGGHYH
# Summary of the method: (§1)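 Pools of DNA-barcoded human transcription factors, expressed in yeast as GST fusions on glutathione beads and combined with a tag-only sample, were incubated with 200 nmole of a 16-mer random double-stranded DNA library. Incubation took 30 min at room temperature in Tris/NaCl/DTT/glycerol buffer and was followed by washing, 0.1% formaldehyde crosslinking, proximity ligation (BsaI/T4 ligase, 1 h, 37 °C), PCR amplification and sequencing on an Illumina NextSeq500. Binding signal is the ratio of a hexamer's read frequency for a factor to its frequency for the tag-only sample.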
# [2] = target: ETV5 (Homo sapiens, UniProt P41161 1-510); details: protein: recombinant; tags: N-terminal GST; dsDNA, one strand shown
# Summary of the method: as §1
# [3] = target: HSF1 (Homo sapiens, UniProt Q00613 1-529); details: protein: recombinant; tags: N-terminal GST; chain copies: 3; dsDNA, one strand shown
# Summary of the method: as §1
# [4] = target: T2, SPIC (Homo sapiens, UniProt Q8N5J4 1-248); details: protein: recombinant; tags: N-terminal GST; dsDNA, one strand shown
# T2 sequence: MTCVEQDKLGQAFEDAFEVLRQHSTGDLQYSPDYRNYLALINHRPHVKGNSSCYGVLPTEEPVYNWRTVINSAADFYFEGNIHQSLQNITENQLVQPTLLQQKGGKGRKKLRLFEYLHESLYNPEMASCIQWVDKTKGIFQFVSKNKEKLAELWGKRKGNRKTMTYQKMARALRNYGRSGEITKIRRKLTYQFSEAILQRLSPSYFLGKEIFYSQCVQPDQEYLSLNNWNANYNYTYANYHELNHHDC
# Summary of the method: as §1
# [5] = target: ELF4 (Homo sapiens, UniProt Q99607 1-663); details: protein: recombinant; tags: N-terminal GST; dsDNA, one strand shown
# Summary of the method: as §1
# [6] = target: T3, ELK4 (Homo sapiens, UniProt P28324-2 1-405); details: protein: recombinant; tags: N-terminal GST; dsDNA, one strand shown
# T3 sequence: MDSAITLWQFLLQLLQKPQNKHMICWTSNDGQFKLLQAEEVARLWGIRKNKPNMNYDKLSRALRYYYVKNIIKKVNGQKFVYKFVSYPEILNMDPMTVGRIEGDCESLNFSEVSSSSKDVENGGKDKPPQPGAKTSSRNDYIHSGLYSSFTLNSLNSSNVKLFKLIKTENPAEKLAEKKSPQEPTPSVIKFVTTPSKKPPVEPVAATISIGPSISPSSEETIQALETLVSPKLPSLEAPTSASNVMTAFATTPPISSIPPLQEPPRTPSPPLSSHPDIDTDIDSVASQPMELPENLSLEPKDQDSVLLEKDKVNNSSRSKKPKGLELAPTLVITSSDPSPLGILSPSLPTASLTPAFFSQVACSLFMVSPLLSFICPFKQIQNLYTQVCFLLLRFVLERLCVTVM
# Summary of the method: as §1
# [7] = target: T4, ETV2 (Homo sapiens, UniProt O00321 1-342); details: protein: recombinant; tags: N-terminal GST; dsDNA, one strand shown
# T4 sequence: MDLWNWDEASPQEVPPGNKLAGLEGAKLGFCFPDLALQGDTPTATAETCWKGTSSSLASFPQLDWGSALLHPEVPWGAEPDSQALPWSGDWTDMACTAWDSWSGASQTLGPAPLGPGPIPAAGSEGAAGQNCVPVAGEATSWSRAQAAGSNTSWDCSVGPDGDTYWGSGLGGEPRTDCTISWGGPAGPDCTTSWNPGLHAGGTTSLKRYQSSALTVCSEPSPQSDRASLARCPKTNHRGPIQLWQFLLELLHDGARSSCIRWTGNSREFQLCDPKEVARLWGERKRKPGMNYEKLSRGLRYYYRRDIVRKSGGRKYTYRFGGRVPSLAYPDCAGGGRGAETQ
# Summary of the method: as §1
# [8] = target: T5, ELF3 (Homo sapiens, UniProt P78545 1-371); details: protein: recombinant; tags: N-terminal GST; dsDNA, one strand shown
# T5 sequence: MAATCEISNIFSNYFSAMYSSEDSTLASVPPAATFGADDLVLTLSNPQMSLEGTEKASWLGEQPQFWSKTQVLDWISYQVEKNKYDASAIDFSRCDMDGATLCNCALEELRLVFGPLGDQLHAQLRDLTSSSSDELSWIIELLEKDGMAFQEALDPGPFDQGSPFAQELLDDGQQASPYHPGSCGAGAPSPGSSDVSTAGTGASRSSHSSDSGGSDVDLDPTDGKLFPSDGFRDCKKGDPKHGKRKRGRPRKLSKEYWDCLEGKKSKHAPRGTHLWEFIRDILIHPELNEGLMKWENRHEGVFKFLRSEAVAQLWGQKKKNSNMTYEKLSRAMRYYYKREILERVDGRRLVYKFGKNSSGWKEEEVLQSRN
# Summary of the method: as §1
# [9] = target: CRX (Homo sapiens, UniProt O43186 1-299); details: protein: recombinant; tags: N-terminal GST; dsDNA, one strand shown
# Summary of the method: as §1
# [10] = target: ETV1 (Homo sapiens, UniProt P50549 1-477); details: protein: recombinant; tags: N-terminal GST; dsDNA, one strand shown
# Summary of the method: as §1
# [11] = target: T6, ERF (Homo sapiens, UniProt P50548 1-548); details: protein: recombinant; tags: N-terminal GST; dsDNA, one strand shown
# T6 sequence: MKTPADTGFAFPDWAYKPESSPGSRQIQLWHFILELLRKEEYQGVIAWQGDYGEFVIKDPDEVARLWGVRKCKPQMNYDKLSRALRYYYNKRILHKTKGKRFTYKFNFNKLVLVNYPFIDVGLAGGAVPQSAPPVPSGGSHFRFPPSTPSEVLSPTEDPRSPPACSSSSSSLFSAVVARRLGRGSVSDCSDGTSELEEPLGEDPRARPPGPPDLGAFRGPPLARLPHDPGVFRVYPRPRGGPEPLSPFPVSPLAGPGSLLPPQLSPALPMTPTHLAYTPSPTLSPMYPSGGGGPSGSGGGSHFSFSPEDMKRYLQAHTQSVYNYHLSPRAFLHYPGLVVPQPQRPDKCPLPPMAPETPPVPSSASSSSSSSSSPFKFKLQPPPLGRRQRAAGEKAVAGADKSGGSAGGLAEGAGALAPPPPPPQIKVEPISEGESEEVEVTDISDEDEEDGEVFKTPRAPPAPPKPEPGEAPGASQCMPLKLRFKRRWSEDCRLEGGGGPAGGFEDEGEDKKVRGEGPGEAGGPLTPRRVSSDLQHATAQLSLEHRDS
# Summary of the method: as §1
# [12] = target: T7, ETV3L (Homo sapiens, UniProt Q6ZN32 1-361); details: protein: recombinant; tags: N-terminal GST; dsDNA, one strand shown
# T7 sequence: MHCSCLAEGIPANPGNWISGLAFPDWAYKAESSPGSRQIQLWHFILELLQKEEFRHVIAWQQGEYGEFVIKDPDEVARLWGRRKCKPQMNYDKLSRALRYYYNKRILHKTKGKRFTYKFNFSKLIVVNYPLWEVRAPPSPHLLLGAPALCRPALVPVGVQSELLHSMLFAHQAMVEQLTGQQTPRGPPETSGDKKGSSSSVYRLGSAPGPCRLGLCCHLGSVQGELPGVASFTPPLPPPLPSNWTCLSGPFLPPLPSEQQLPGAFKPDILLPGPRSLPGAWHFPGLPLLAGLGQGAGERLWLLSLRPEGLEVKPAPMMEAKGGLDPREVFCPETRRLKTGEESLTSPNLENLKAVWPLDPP
# Summary of the method: as §1
# [13] = target: T8, ETS2 (Homo sapiens, UniProt P15036 1-469); details: protein: recombinant; tags: N-terminal GST; dsDNA, one strand shown
# T8 sequence: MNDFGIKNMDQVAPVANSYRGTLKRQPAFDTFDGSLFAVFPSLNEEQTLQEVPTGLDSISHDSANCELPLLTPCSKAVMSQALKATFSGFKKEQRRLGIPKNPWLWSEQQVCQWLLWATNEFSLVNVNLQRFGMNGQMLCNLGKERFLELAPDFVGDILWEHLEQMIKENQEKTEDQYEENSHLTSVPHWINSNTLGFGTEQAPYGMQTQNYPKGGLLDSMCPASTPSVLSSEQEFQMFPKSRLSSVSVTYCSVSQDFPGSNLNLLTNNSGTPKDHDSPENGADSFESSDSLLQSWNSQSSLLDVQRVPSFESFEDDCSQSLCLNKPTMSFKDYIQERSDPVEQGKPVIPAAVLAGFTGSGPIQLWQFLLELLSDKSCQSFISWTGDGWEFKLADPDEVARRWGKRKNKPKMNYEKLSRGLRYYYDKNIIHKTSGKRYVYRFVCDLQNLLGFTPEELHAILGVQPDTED
# Summary of the method: as §1
# [14] = target: T9, SPDEF (Homo sapiens, UniProt O95238 1-335); details: protein: recombinant; tags: N-terminal GST; dsDNA, one strand shown
# T9 sequence: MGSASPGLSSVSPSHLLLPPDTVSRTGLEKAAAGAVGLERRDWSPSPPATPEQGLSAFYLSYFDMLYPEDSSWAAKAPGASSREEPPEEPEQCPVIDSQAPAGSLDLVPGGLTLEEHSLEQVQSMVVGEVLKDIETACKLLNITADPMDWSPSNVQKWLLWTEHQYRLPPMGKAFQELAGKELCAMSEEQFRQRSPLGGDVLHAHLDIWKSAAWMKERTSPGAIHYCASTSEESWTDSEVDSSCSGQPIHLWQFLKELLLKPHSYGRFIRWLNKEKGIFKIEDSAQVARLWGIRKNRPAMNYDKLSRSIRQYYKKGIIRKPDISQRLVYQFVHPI
# Summary of the method: as §1
# [15] = target: T10, ETV7 (Homo sapiens, UniProt Q9Y603 1-341); details: protein: recombinant; tags: N-terminal GST; dsDNA, one strand shown
# T10 sequence: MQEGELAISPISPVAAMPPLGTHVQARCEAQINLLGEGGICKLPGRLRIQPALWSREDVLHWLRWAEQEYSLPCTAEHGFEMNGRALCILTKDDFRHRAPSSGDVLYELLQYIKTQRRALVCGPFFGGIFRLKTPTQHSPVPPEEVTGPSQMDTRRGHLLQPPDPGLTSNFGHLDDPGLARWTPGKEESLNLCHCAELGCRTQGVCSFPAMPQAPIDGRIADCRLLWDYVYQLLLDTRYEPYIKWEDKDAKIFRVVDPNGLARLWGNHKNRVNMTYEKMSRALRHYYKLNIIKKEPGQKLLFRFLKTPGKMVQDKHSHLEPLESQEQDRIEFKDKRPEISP
# Summary of the method: as §1
# [16] = target: T11, ELF5 (Homo sapiens, UniProt Q9UKW6-2 1-255); details: protein: recombinant; tags: N-terminal GST; dsDNA, one strand shown
# T11 sequence: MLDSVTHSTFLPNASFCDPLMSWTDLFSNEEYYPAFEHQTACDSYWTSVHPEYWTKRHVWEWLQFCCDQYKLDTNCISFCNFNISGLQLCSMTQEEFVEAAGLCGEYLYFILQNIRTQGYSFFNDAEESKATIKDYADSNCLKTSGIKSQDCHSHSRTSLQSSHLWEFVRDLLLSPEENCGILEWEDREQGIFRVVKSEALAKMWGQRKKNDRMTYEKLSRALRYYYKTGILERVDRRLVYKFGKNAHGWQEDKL
# Summary of the method: as §1
# [17] = target: T12, ETV3 (Homo sapiens, UniProt P41162-2 1-143); details: protein: recombinant; tags: N-terminal GST; dsDNA, one strand shown
# T12 sequence: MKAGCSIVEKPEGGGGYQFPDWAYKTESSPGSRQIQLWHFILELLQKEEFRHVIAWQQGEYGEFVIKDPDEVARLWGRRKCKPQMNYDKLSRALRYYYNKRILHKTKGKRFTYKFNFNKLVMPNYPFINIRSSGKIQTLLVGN
# Summary of the method: as §1
# [18] = target: ETV6 (Homo sapiens, UniProt P41212 1-452); details: protein: recombinant; tags: N-terminal GST; dsDNA, one strand shown
# Summary of the method: as §1
# Chain of CRX (O43186 whole entry): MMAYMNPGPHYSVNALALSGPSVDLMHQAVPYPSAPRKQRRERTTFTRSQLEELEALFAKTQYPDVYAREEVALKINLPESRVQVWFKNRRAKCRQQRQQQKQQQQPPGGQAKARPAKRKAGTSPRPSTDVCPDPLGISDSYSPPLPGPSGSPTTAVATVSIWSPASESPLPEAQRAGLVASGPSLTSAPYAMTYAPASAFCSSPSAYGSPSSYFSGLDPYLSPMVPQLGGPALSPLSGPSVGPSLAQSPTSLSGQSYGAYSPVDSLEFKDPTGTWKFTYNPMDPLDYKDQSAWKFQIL
# Chain of ETV5 (P41161 whole entry): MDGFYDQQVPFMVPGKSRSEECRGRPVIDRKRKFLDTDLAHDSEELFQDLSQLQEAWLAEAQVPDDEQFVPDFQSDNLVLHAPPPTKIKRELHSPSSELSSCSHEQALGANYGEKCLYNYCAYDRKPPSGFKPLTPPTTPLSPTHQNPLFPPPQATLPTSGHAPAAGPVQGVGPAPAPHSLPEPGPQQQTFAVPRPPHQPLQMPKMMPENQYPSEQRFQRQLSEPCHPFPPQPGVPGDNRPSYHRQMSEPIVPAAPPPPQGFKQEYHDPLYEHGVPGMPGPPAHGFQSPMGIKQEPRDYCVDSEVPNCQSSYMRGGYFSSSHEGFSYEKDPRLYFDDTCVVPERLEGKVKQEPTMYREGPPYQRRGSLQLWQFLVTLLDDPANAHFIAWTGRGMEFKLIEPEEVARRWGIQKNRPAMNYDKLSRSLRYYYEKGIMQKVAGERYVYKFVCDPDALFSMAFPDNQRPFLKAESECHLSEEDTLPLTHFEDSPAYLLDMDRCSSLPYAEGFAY
# Chain of ELF4 (Q99607 whole entry): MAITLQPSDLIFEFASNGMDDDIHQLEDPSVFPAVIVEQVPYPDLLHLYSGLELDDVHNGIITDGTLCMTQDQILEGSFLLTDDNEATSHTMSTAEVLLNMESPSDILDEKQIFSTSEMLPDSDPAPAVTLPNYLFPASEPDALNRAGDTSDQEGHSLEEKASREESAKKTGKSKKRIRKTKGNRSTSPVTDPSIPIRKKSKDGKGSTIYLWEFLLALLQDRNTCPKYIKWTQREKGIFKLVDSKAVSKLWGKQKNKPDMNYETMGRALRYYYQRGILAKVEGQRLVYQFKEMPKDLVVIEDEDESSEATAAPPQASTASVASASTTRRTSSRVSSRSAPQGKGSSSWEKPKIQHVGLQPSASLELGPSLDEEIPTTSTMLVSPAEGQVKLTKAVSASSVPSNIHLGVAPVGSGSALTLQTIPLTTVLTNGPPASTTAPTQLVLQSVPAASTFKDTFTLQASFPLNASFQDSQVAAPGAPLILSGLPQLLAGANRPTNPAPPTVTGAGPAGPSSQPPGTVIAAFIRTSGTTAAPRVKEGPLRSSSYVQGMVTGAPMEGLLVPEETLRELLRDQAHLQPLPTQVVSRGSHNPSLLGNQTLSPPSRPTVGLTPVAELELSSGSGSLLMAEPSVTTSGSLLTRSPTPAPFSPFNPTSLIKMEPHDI
# Chain of HSF1 (Q00613 whole entry): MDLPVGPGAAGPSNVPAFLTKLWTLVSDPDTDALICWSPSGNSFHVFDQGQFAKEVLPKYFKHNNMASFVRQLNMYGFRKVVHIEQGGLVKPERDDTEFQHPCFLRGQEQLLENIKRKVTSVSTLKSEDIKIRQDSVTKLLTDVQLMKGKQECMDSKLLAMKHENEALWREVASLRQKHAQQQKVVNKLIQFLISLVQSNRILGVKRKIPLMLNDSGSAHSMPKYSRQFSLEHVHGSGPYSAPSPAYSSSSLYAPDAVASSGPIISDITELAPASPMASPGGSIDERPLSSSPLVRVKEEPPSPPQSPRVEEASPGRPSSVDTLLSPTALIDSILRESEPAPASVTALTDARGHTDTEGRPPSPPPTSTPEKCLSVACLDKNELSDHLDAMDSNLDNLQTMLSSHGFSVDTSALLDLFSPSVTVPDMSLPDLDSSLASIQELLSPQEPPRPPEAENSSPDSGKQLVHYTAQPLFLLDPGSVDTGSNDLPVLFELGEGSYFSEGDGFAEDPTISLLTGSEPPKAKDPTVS
# Chain of ETV1 (P50549 whole entry): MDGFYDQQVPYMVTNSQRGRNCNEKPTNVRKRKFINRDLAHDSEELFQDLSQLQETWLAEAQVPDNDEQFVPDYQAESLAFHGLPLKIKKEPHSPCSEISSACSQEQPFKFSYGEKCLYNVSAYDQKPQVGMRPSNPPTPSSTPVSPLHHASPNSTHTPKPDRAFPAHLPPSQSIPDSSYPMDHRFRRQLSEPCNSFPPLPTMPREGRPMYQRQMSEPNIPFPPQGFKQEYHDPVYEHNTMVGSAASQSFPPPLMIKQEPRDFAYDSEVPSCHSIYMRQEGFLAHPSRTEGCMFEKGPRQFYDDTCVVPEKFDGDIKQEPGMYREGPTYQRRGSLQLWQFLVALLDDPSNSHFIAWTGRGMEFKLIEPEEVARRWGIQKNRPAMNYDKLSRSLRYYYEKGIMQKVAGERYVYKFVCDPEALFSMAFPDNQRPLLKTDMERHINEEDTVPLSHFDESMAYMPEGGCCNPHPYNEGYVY
# Chain of ETV6 (P41212 whole entry): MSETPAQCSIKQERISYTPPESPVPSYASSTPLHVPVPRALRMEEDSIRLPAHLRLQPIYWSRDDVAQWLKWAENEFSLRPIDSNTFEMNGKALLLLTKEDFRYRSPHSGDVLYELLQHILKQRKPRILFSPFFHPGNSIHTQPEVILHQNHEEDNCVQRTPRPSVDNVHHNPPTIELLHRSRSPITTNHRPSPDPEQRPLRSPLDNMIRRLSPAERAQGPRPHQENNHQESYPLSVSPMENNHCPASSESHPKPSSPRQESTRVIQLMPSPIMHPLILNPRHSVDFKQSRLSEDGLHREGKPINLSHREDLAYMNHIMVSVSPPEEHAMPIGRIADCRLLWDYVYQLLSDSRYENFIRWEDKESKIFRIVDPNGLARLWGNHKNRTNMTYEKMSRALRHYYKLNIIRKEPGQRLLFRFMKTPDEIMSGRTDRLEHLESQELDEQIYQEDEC
sequence,measurement,setting,value
CTCCCT,binding signal,[1],"1.44 fold enrichment (6-mer frequency, TF over GST control)"
same,binding signal,[2],"1.73 fold enrichment (6-mer frequency, TF over GST control)"
same,binding signal,[3],"1.32 fold enrichment (6-mer frequency, TF over GST control)"
same,binding signal,[4],"1.38 fold enrichment (6-mer frequency, TF over GST control)"
same,binding signal,[5],"1.59 fold enrichment (6-mer frequency, TF over GST control)"
same,binding signal,[6],"1.41 fold enrichment (6-mer frequency, TF over GST control)"
same,binding signal,[7],"1.51 fold enrichment (6-mer frequency, TF over GST control)"
same,binding signal,[8],"1.48 fold enrichment (6-mer frequency, TF over GST control)"
same,binding signal,[9],"1.36 fold enrichment (6-mer frequency, TF over GST control)"
same,binding signal,[10],"1.44 fold enrichment (6-mer frequency, TF over GST control)"
same,binding signal,[11],"1.72 fold enrichment (6-mer frequency, TF over GST control)"
same,binding signal,[12],"1.54 fold enrichment (6-mer frequency, TF over GST control)"
same,binding signal,[13],"1.57 fold enrichment (6-mer frequency, TF over GST control)"
same,binding signal,[14],"1.53 fold enrichment (6-mer frequency, TF over GST control)"
same,binding signal,[15],"1.52 fold enrichment (6-mer frequency, TF over GST control)"
same,binding signal,[16],"1.41 fold enrichment (6-mer frequency, TF over GST control)"
same,binding signal,[17],"1.55 fold enrichment (6-mer frequency, TF over GST control)"
same,binding signal,[18],"1.37 fold enrichment (6-mer frequency, TF over GST control)"

# From publication PMC7862700, “An all-to-all approach to the identification of sequence-specific readers for epigenetic DNA modifications on cytosine”
